# From PubChem BioAssay (EPA / NIEHS)
# Activity calls are given as the source filed them. How the source made its calls: active means hit-call score of the fitted dose curve at least 0.9, where 1 is the maximum; inactive means score below 0.9.
# Biological target: Hepatocyte nuclear factor 3-beta (Homo sapiens) (UniProt Q9Y261)
# Test: ATG_FoxA2_CIS: Attagene CIS-FACTORIAL HepG2 Assay for human Forkhead box A2 (FOXA2) (AID 2282942)
# Conditions: HepG2 cis-reporter transcription factor activity, 24 h; actives raise or lower the signal
# Procedure: ATG_CIS is a cell-based, multiplexed-readout assay that uses HepG2, a human liver cell line, with measurements taken at 24 hours after chemical dosing in a 24-well plate.ATG_FoxA2_CIS is one of 52 assay component(s) measured or calculated from the ATG_CIS assay. It is designed to make measurements of mRNA induction, a form of inducible reporter, as detected with fluorescence intensity signals by Reverse transcription polymerase chain reaction (RT-PCR) and Capillary electrophoresis technology.Data from the assay component ATG_FoxA2_CIS was analyzed into 1 assay endpoint. This assay endpoint, ATG_FoxA2_CIS, was analyzed with bidirectional fitting relative to DMSO as the negative control and baseline of activity. Using a type of inducible reporter, measures of mRNA for gain or loss-of-signal activity can be used to understand the reporter gene at the transcription factor-level as they relate to the gene FOXA2. Furthermore, this assay endpoint can be referred to as a primary readout, because this assay has produced multiple assay endpoints where this one serves a reporter gene function. To generalize the intended target to other relatable targets, this assay endpoint is annotated to the dna binding intended target family, where the subfamily is forkhead box protein.
# Human liver HepG2 cells are transiently transfected with multiple reporter transcription units (MRTUs) in 6-well plates using FuGene 6 reagent (Roche; 3 ml FuGene/1 mg DNA). The MRTU constructs are regulated by a cis-regulating element (promoter). […] A major difference between the CIS and TRANS system is that in CIS activities of endogenous TFs are measured, whereas the TRANS assay evaluates changes in activities of exogenous, chimeric NR-Gal4 proteins. […] At the end of 24 hour incubation, total RNA was isolated using TriZol reagent (Invitrogen). The isolated RNA is then reverse-transcribed using oligo(dT) primer and Mo-MLV reverse transcriptase (Invitrogen) with DNAse I (Ambion) treatment for 30 min. The one-tenth of the produced cDNA was amplified by PCR using Taq DNA polymerase (Invitrogen) and two reporter sequence-specific primers. The PCR products were fluorescently labeled by primer extension with 6-arboxyfluorescein (6-FAM) 5'-labeled reporter sequence-specific primer (2 min at 95 C, 20 s at 68 C and 10 min at 72 C) and these products were digested with 5U of HpaI (New England Biolabs) for 2h at 37 C. The fragments were purified using Qiaquick PCR columns (Qiagen), analyzed on an ABI 3130xL genetic analyzer (Applied Biosystems) with peak positions identified by using a set of X-rhodamine (ROX)-labeled MapMarker1000 molecular weight standards (BioVentures). The raw capillary electrophoresis data was processed using Attagraph software (Attagene).
# Chain of Hepatocyte nuclear factor 3-beta (Homo sapiens) (Q9Y261 whole entry, looked up): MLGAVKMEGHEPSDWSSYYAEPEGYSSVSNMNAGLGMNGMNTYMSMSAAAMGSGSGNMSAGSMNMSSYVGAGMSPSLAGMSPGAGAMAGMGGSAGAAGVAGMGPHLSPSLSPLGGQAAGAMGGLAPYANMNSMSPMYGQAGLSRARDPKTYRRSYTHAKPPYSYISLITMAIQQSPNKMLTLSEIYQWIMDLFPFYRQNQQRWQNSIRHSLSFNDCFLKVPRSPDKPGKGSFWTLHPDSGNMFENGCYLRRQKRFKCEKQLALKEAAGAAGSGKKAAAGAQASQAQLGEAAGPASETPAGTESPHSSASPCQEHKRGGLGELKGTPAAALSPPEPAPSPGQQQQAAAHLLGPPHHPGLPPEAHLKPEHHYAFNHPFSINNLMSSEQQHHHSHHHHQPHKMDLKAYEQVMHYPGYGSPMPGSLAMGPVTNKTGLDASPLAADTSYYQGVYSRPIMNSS
row,SMILES,outcome
1,CC(=O)/C=C/C1C(C)=CCCC1(C)C (stereo not given),inactive
2,Oc1ccccc1Cc1ccccc1O,inactive
3,Cc1cc(=O)[nH]c(=O)[nH]1,inactive
4,CCOB(OCC)OCC,inactive
5,CCN1CN(CC)CN(CC)C1,inactive
6,CC12CCC(CC1)C(C)(C)O2,inactive
7,COc1cc(C)ccc1O,inactive
8,CCCCC(CC)COS(=O)(=O)O (stereo not given),inactive
9,c1ccc2sc(SSN3CCOCC3)nc2c1,inactive
10,CCCCCCO,inactive
11,[Cl][Sc]([Cl])[Cl],inactive
12,CCC1COC(=O)O1 (stereo not given),inactive
13,CC(C)c1cccc(C(C)C)c1N,inactive
14,COc1ccc(C(=O)c2ccccc2)c(O)c1,inactive
15,C=C(C)C1CC=C(C)CC1 (stereo not given),inactive
16,CC/C=C\CCOC(=O)c1ccccc1O,inactive
17,COCC(=O)O,inactive
18,CCCCC/C=C\C/C=C\CCCCCCCC(=O)O,inactive
19,O=C(C=Cc1ccccc1)OCCc1ccccc1,inactive
20,CCCCCC(=O)OCC,inactive

row,SMILES,outcome
1,CN1CCN(C)CC1,inactive
2,CC(C=O)c1ccccc1 (stereo not given),inactive
3,Cc1ccc2c(c1)CCCN2,inactive
4,C[N+](C)(C)CCCNS(=O)(=O)C(F)(F)C(F)(F)C(F)(F)C(F)(F)C(F)(F)C(F)(F)C(F)(F)C(F)(F)F,inactive
5,CC1CCC(C(C)(C)S)C(=O)C1 (stereo not given),inactive
6,C=CCOC(=O)c1ccc(C(=O)OCC=C)c(C(=O)OCC=C)c1,inactive
7,C=C[C@@]1(C)CC(=O)[C@]2(O)[C@@]3(C)[C@@H](O)CCC(C)(C)[C@@H]3[C@H](O)[C@H](OC(C)=O)[C@@]2(C)O1,inactive
8,CC(C)(C)C1CCC(=O)CC1,inactive
9,CC(C)=CCCC(C)=CC#N,inactive
10,CC(=O)C(C)C,inactive
11,CC(=O)CCC=C(C)C,inactive
12,CC(C)(c1ccccc1)c1ccc(Nc2ccc(C(C)(C)c3ccccc3)cc2)cc1,inactive
13,c1ccc2c(c1)[nH]c1ccccc12,inactive
14,O=C(OCCc1ccccc1)c1ccccc1,inactive
15,Oc1c(Cl)cc(Cl)c(Cl)c1Cl,inactive
16,Cc1noc(NS(=O)(=O)c2ccc(N)cc2)c1C,inactive
17,CCOC(=O)C1=NN(c2ccc(Cl)cc2Cl)C(C)(C(=O)OCC)C1 (stereo not given),inactive
18,c1ccc2cnccc2c1,inactive
19,CCCCNC(=S)NCCCC,inactive
20,CC(C)CC(=O)OCc1ccccc1,inactive
